Measured values from PubChem BioAssay AID1159580 (chemical genetic matrix, 2015).
About 2,000 (36%) of roughly 5,500 compounds were called active. Roughly 18% stayed inconclusive and do not appear here. No stated cut-off is given here; in the data, active means normalized growth mostly below about 0.91 (no sharp cut-off); inconclusive means no clear call, values can overlap the other calls; inactive means mostly above about 0.92. The list shows a part of the results.

Assay: chemical genetic growth profiling, strain panel (AID 1159580);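 further: tested at 20 µM; growth read once vehicle control cultures reached saturation at 30 °C; 1 = growth at the plate median or of vehicle wells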
Conditions: growth OD

Measured: normalized growth

C/C=C(/C(=C/C)c1ccc(O)cc1)c1ccc(O)cc1
active: S. cerevisiae deletion strains, locus YKL009W, strain mrt4, stronger effect = lower value 0.81 | S. cerevisiae deletion strains, locus YKL085W, strain MDH1 (second series), stronger effect = lower value 0.764 | S. cerevisiae deletion strains, locus YKL085W, strain MDH1, stronger effect = lower value 0.764 | S. cerevisiae deletion strains, locus YKR001C, strain vps1, stronger effect = lower value 0.531 | S. cerevisiae deletion strains, locus YLR039C, strain RIC1, stronger effect = lower value 0.368 | S. cerevisiae deletion strains, locus YLR058C, strain SHM2, stronger effect = lower value 0.759 | S. cerevisiae deletion strains, locus YLR262C, strain YPT6 (second series), stronger effect = lower value 0.659 | S. cerevisiae deletion strains, locus YLR262C, strain YPT6, stronger effect = lower value 0.292 | S. cerevisiae deletion strains, locus YLR268W, strain sec22, stronger effect = lower value 0.866 | S. cerevisiae deletion strains, locus YLR330W, strain CHS5, stronger effect = lower value 0.724 | S. cerevisiae deletion strains, locus YLR342W, strain FKS1 (second series), stronger effect = lower value 0.683 | S. cerevisiae deletion strains, locus YLR371W, strain rom2, stronger effect = lower value 0.453 | S. cerevisiae deletion strains, locus YLR418C, strain cdc73, stronger effect = lower value 0.542 | S. cerevisiae deletion strains, locus YML016C, strain PPZ1, stronger effect = lower value 0.914 | S. cerevisiae deletion strains, locus YML032C, strain rad52, stronger effect = lower value 0.691 | S. cerevisiae deletion strains, locus YML120C, strain ndi1, stronger effect = lower value 0.909 | S. cerevisiae deletion strains, locus YMR223W, strain ubp8, stronger effect = lower value 0.745 | S. cerevisiae deletion strains, locus YMR263W, strain SAP30, stronger effect = lower value 0.851 | S. cerevisiae deletion strains, locus YMR307W, strain GAS1, stronger effect = lower value 0.336 | S. cerevisiae deletion strains, locus YNL067W, strain RPL9B, stronger effect = lower value 0.863 | S. cerevisiae deletion strains, locus YNL071W, strain lat1, stronger effect = lower value 0.906 | S. cerevisiae deletion strains, locus YNL233W, strain BNI4, stronger effect = lower value 0.76 | S. cerevisiae deletion strains, locus YNL250W, strain rad50, stronger effect = lower value 0.871 | S. cerevisiae deletion strains, locus YNL271C, strain bni1, stronger effect = lower value 0.899 | S. cerevisiae deletion strains, locus YNL298W, strain CLA4, stronger effect = lower value 0.629 | S. cerevisiae deletion strains, locus YNL307C, strain MCK1, stronger effect = lower value 0.707 | S. cerevisiae deletion strains, locus YNR052C, strain pop2, stronger effect = lower value 0.383 | S. cerevisiae deletion strains, locus YOL006C, strain TOP1, stronger effect = lower value 0.456 | S. cerevisiae deletion strains, locus YOL147C, strain pex11, stronger effect = lower value 0.839 | S. cerevisiae deletion strains, locus YOR061W, strain CKA2, stronger effect = lower value 0.879 | S. cerevisiae deletion strains, locus YOR069W, strain VPS5, stronger effect = lower value 0.896 | S. cerevisiae deletion strains, locus YOR144C, strain elg1, stronger effect = lower value 0.86 | S. cerevisiae deletion strains, locus YOR184W, strain ser1, stronger effect = lower value 0.609 | S. cerevisiae deletion strains, locus YPR163C, strain tif3, stronger effect = lower value 0.91 | S. cerevisiae deletion strains, locus YPR167C, strain met16, stronger effect = lower value 0.854 | S. cerevisiae deletion strains, strain wtn01, stronger effect = lower value 0.837 | S. cerevisiae strains, strain wild type, stronger effect = lower value 0.877
inactive: S. cerevisiae deletion strains, locus YKL068W, stronger effect = lower value 0.961 | S. cerevisiae deletion strains, locus YKL160W, strain elf1, stronger effect = lower value 0.947 | S. cerevisiae deletion strains, locus YKL190W, strain CNB1, stronger effect = lower value 0.976 | S. cerevisiae deletion strains, locus YKR026C, strain gcn3, stronger effect = lower value 0.986 | S. cerevisiae deletion strains, locus YKR091W, strain srl3, stronger effect = lower value 0.995 | S. cerevisiae deletion strains, locus YLL001W, strain dnm1, stronger effect = lower value 0.948 | S. cerevisiae deletion strains, locus YLL026W, stronger effect = lower value 0.969 | S. cerevisiae deletion strains, locus YLL041C, strain sdh2, stronger effect = lower value 0.965 | S. cerevisiae deletion strains, locus YLR027C, strain aat2, stronger effect = lower value 0.959 | S. cerevisiae deletion strains, locus YLR102C, strain apc9, stronger effect = lower value 0.991 | S. cerevisiae deletion strains, locus YLR113W, strain HOG1, stronger effect = lower value 0.985 | S. cerevisiae deletion strains, locus YLR221C, strain rsa3, stronger effect = lower value 0.982 | S. cerevisiae deletion strains, locus YLR258W, strain gsy2, stronger effect = lower value 0.996 | S. cerevisiae deletion strains, locus YLR320W, strain mms22, stronger effect = lower value 0.978 | S. cerevisiae deletion strains, locus YLR342W, strain FKS1, stronger effect = lower value 0.943 | S. cerevisiae deletion strains, locus YLR357W, strain rsc2, stronger effect = lower value 0.989 | S. cerevisiae deletion strains, locus YLR370C, strain arc18, stronger effect = lower value 1 | S. cerevisiae deletion strains, locus YLR384C, strain iki3, stronger effect = lower value 0.983 | S. cerevisiae deletion strains, locus YML124C, strain tub3, stronger effect = lower value 0.971 | S. cerevisiae deletion strains, locus YMR058W, strain fet3, stronger effect = lower value 0.932 | S. cerevisiae deletion strains, locus YMR078C, strain ctf18, stronger effect = lower value 0.979 | S. cerevisiae deletion strains, locus YMR125W, strain sto1, stronger effect = lower value 0.924 | S. cerevisiae deletion strains, locus YMR129W, stronger effect = lower value 0.986 | S. cerevisiae deletion strains, locus YMR205C, strain PFK2, stronger effect = lower value 0.958 | S. cerevisiae deletion strains, locus YMR231W, strain pep5, stronger effect = lower value 0.975 | S. cerevisiae deletion strains, locus YNL183C, strain NPR1, stronger effect = lower value 0.971 | S. cerevisiae deletion strains, locus YNL209W, strain ssb2, stronger effect = lower value 1 | S. cerevisiae deletion strains, locus YNL248C, strain rpa49, stronger effect = lower value 0.951 | S. cerevisiae deletion strains, locus YNL322C, strain KRE1 (second series), stronger effect = lower value 0.985 | S. cerevisiae deletion strains, locus YNR049C, strain mso1, stronger effect = lower value 0.99 | S. cerevisiae deletion strains, locus YOL012C, strain htz1 1.01 | S. cerevisiae deletion strains, locus YOR001W, strain rrp6, stronger effect = lower value 0.967 | S. cerevisiae deletion strains, locus YOR070C, strain gyp1, stronger effect = lower value 0.989 | S. cerevisiae deletion strains, locus YOR080W, strain dia2, stronger effect = lower value 0.97 | S. cerevisiae deletion strains, locus YOR083W, strain WHI5, stronger effect = lower value 0.929 | S. cerevisiae deletion strains, locus YOR106W, strain vam3, stronger effect = lower value 0.914 | S. cerevisiae deletion strains, locus YOR136W, strain idh2, stronger effect = lower value 0.938 | S. cerevisiae deletion strains, locus YOR231W, strain MKK1, stronger effect = lower value 0.964 | S. cerevisiae deletion strains, locus YOR265W, strain rbl2, stronger effect = lower value 0.976 | S. cerevisiae deletion strains, locus YOR270C, strain vph1, stronger effect = lower value 0.911 | S. cerevisiae deletion strains, locus YOR290C, strain snf2, stronger effect = lower value 0.971 | S. cerevisiae deletion strains, locus YOR316C, strain cot1, stronger effect = lower value 0.993 | S. cerevisiae deletion strains, locus YPL051W, strain arl3, stronger effect = lower value 0.956 | S. cerevisiae deletion strains, locus YPL078C, strain atp4, stronger effect = lower value 0.901 | S. cerevisiae deletion strains, locus YPL106C, strain sse1, stronger effect = lower value 0.975 | S. cerevisiae deletion strains, locus YPL240C, strain hsp82, stronger effect = lower value 0.981 | S. cerevisiae deletion strains, locus YPL241C, strain CIN2, stronger effect = lower value 0.988 | S. cerevisiae deletion strains, locus YPL256C, strain CLN2, stronger effect = lower value 0.992 | S. cerevisiae deletion strains, locus YPR119W, strain clb2, stronger effect = lower value 0.981 | S. cerevisiae deletion strains, locus YPR141C, strain kar3, stronger effect = lower value 0.978
